Measured values from PubChem BioAssay (Tox21).
Inconclusive results are not listed. Activity calls are given as the source filed them. Unless noted, the call rests on the fitted dose curve; in most records, active means well fitted curve in the direction sought with a large enough effect in the repeat runs; inconclusive means weak or mixed curves; inactive means no such curve, though single readings can be large; an effect the other way counts as inactive or inconclusive.

Experiments:
[1] = target: Aryl hydrocarbon receptor (Homo sapiens) (UniProt P35869); assay: qHTS assay to identify small molecule that activate the aryl hydrocarbon receptor (AhR) signaling pathway (AID 743085);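 further: HG2L7.5c1 human HepG2 liver cells with stably integrated DRE-driven firefly reporter; series mostly up to about 70 µM; nearly all actives have a fitted effect of over 15% in size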
How it was run: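 Luminescence (ONE-Glo) from a dioxin-responsive-element luciferase reporter in HG2L7.5c1 HepG2 cells after 24 hr compound exposure at 37C; viability measured by CellTiter-Fluor fluorescence beforehand.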

[2] = qHTS assay to identify small molecule that activate the aryl hydrocarbon receptor (AhR) signaling pathway - cell viability counter screen (AID 743086);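 further: HepG2 liver cells carrying the AhR DRE luciferase reporter; series mostly up to about 70 µM; nearly all actives have a fitted effect of over 45% in size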
How it was run: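 HepG2-AhR-luc (HG2L7.5c1) cells, 4000/well, treated 24 h at 37 C with compound; viability measured as CellTiter-Fluor fluorescence after 30 min in the same wells as the luciferase read.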

[3] = target: Peroxisome proliferator-activated receptor gamma (Homo sapiens) (UniProt P37231); assay: qHTS assay to identify small molecule agonists of the peroxisome proliferator-activated receptor gamma (PPARg) signaling pathway (AID 743094; active means well fitted activation curve with a large enough effect in the signal ratio in the repeat runs, not every such curve was filed as active; the % refers to the signal ratio)
How it was run: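 Cells from the PPARg UAS-bla HEK293H line are plated and incubated 5 h at 37C. Compounds in DMSO are pinned in and left 17 h at 37C. LiveBLAzer B/G substrate is then added for 1 h at room temperature before fluorescence is measured.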

[4] = target: Peroxisome proliferator-activated receptor gamma (Homo sapiens) (UniProt P37231); assay: qHTS assay to identify small molecule antagonists of the peroxisome proliferator-activated receptor gamma (PPARg) signaling pathway (AID 743191; calls by dose curve; further: series mostly up to about 63 µM; nearly all actives have a fitted effect of over 30% in size)
How it was run: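 GeneBLAzer PPARg UAS-bla HEK293H cells, 5 h post-plating, exposed to compounds 17 h at 37C. LiveBLAzer B/G FRET substrate added for 1 h at room temperature; beta-lactamase reporter read by fluorescence intensity.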

[5] = qHTS assay to identify small molecule antagonists of the peroxisome proliferator-activated receptor gamma (PPARg) signaling pathway - cell viability counter screen (AID 743194); further: nearly all actives have a fitted effect of over 55% in size
How it was run: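 Cytotoxicity counter screen in PPARg-bla HEK293H cells, same wells as reporter assay. Compounds plus 50 nM rosiglitazone (final) for 17 h at 37 C, then viability read by CellTiter-Glo luminescence.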

[6] = qHTS assay for small molecule activators of the heat shock response signaling pathway - cell viability counter screen (AID 743209); further: nearly all actives have a fitted effect of over 50% in size
How it was run: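 Cytotoxicity counter screen run in parallel with the HSE beta-lactamase reporter, using the same wells. HeLa HSE-bla cells received compound for 5 h at 37 C; ATP-based CellTiter-Glo luminescence was measured after 30 min at room temperature.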

[7] = qHTS assay for small molecule activators of the heat shock response signaling pathway (AID 743210; active means well fitted activation curve with a large enough effect in the signal ratio in the repeat runs, with a control signal flat, not every such curve was filed as active; the % refers to the signal ratio;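 further: HeLa cells with beta-lactamase reporter driven by heat shock elements; series mostly up to about 63 µM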)
How it was run: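 Beta-lactamase reporter read-out: FRET substrate fluorescence after 2.5 h at RT, following 5 h compound treatment at 37 C of HeLa cells carrying HSE-driven bla reporter; quantitative HTS format.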

[8] = target: Peroxisome proliferator-activated receptor delta (Homo sapiens) (UniProt Q03181); assay: qHTS assay to identify small molecule agonists of the peroxisome proliferator-activated receptor delta (PPARd) signaling pathway (AID 743212; calls by dose curve)
How it was run: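 Read-out: beta-lactamase FRET fluorescence after 2 h room-temperature incubation with LiveBLAzer B/G substrate. Cells were HEK293H carrying a UAS-bla reporter for PPARd, treated at 37 C with DMSO-dissolved compounds.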

[9] = qHTS assay to identify small molecule antagonists of the peroxisome proliferator-activated receptor delta (PPARd) signaling pathway - cell viability counter screen (AID 743213); further: nearly all actives have a fitted effect of over 50% in size
How it was run: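 CellTiter-Glo was added to PPARd-bla HEK293H wells following 17 h compound treatment in the presence of 300 nM L165041. Luminescence was recorded after 30 min at room temperature.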

[10] = target: Bile acid receptor (Homo sapiens) (UniProt Q96RI1); assay: qHTS assay to identify small molecule antagonists of the farnesoid-X-receptor (FXR) signaling pathway (AID 743217; active means well fitted inhibition curve with a large enough effect in the signal ratio in the repeat runs, not every such curve was filed as active; the % refers to the signal ratio)
How it was run: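 Cells carrying a UAS-driven beta-lactamase reporter (GeneBLAzer FXR-UAS-bla HEK 293T) were plated and rested 5 h at 37 °C. Compounds in DMSO were added alongside chenodeoxycholic acid agonist at 50 uM final and left 16 h at 37 °C before FRET substrate readout.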

[11] = qHTS assay to identify small molecule agonists of the farnesoid-X-receptor (FXR) signaling pathway - cell viability counter screen (AID 743218); further: nearly all actives have a fitted effect of over 45% in size
How it was run: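 Cells were seeded, left 5 h at 37 C and 5% CO2, then dosed with compound in DMSO for 16 h. After the beta-lactamase FRET read, CellTiter-Glo was added and luminescence measured 30 min later.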

[12] = target: Bile acid receptor (Homo sapiens) (UniProt Q96RI1); assay: qHTS assay to identify small molecule agonists of the farnesoid-X-receptor (FXR) signaling pathway (AID 743220; active means well fitted activation curve with a large enough effect in the signal ratio in the repeat runs, not every such curve was filed as active; the % refers to the signal ratio)
How it was run: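 FXR-UAS-bla HEK 293T cells carrying a UAS-driven beta-lactamase reporter were plated for 5 h at 37C/5% CO2, then exposed to DMSO-dissolved Tox21 10K compounds for 16 h at 37C. A LiveBLAzer B/G FRET substrate was loaded for 2 h at room temperature before fluorescence reading.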

[13] = qHTS assay to identify small molecule antagonists of the farnesoid-X-receptor (FXR) signaling pathway - cell viability counter screen (AID 743221; active means well fitted cell-killing curve with a large enough effect in the repeat runs, not every such curve was filed as active; further: nearly all actives have a fitted effect of over 50% in size)
How it was run: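 Cytotoxicity counter screen run in the FXR-bla reporter wells: HEK 293T cells exposed to compound with 50 uM (final) chenodeoxycholic acid for 16 h, 37 C, then viability measured by CellTiter-Glo luminescence after 30 min, room temperature.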

[14] = target: Vitamin D3 receptor (Homo sapiens) (UniProt P11473); assay: qHTS assay to identify small molecule agonists of the vitamin D receptor (VDR) signaling pathway (AID 743222; calls by dose curve)
How it was run: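 Cells carrying a VDR-driven beta-lactamase reporter are seeded at 2,000 per well and rested 4 h. Compounds in DMSO are added for 16 h at 37C, and FRET substrate fluorescence is measured after 2 h at room temperature.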

[15] = target: Vitamin D3 receptor (Homo sapiens) (UniProt P11473); assay: qHTS assay to identify small molecule antagonists of the vitamin D receptor (VDR) signaling pathway (AID 743223; active means well fitted inhibition curve with a large enough effect in the signal ratio in the repeat runs, not every such curve was filed as active; the % refers to the signal ratio)
How it was run: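 Antagonist mode: compound added to VDR-bla cells alongside agonist 1alpha,25-dihydroxyvitamin D3 (3 nM final), incubation 16 h at 37C. Read-out is LiveBLAzer FRET fluorescence, 2 h at room temperature.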

[16] = qHTS assay to identify small molecule agonists of the vitamin D receptor (VDR) signaling pathway - cell viability counter screen (AID 743224); further: series mostly up to about 63 µM; nearly all actives have a fitted effect of over 50% in size
How it was run: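 Cells: VDR-bla, 2,000/well, settled 4 h. Treatment: compounds in DMSO, 16 h, 37C/5% CO2. Readout: CellTiter-Glo luminescence after 30 min RT.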

[17] = qHTS assay for small molecule agonists of the antioxidant response element (ARE) signaling pathway (AID 743202; active means well fitted activation curve with a large enough effect in the signal ratio in the repeat runs, not every such curve was filed as active; the % refers to the signal ratio)
How it was run: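 HepG2 ARE-bla reporter line, 2,000 cells/well; 5 h preincubation 37 C/5% CO2; compound (DMSO) 16 h 37 C; B/G FRET substrate 2 h RT; fluorescence intensity.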

[18] = target: Peroxisome proliferator-activated receptor delta (Homo sapiens) (UniProt Q03181); assay: qHTS assay to identify small molecule antagonists of the peroxisome proliferator-activated receptor delta (PPARd) signaling pathway (AID 743215; active means well fitted inhibition curve with a large enough effect in the signal ratio in the repeat runs, not every such curve was filed as active; the % refers to the signal ratio;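 further: cells stimulated with agonist L165041 at 300 nM final during compound exposure; series mostly up to about 62 µM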)
How it was run: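 Cells: HEK293H with a UAS-driven beta-lactamase reporter responsive to PPARd. Compounds were co-added with L165041 (300 nM, final) and incubated 17 h at 37 C before a 2 h room-temperature FRET substrate step and fluorescence reading.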

[19] = qHTS assay to identify small molecule agonists of the peroxisome proliferator-activated receptor delta (PPARd) signaling pathway - cell viability counter screen (AID 743211); further: nearly all actives have a fitted effect of over 55% in size
How it was run: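 Viability was measured as CellTiter-Glo luminescence (30 min, room temperature) in the same wells as the beta-lactamase readout. GeneBLAzer PPARd UAS-bla HEK293H cells received compound after 5 h plating and were incubated 17 h at 37 C.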

[20] = qHTS assay for small molecule agonists of the antioxidant response element (ARE) signaling pathway - cell viability counter screen (AID 743203; calls by dose curve; further: nearly all actives have a fitted effect of over 55% in size)
How it was run: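 Cytotoxicity was tested in parallel with the ARE reporter screen. ARE-bla HepG2 cells were exposed to compounds for 16 hrs, and viability was taken from CellTiter-Glo luminescence.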
On the % scale 0 is the no-effect control and ±100 the full control effect.

Chain of Bile acid receptor (Homo sapiens) (Q96RI1 whole entry, looked up): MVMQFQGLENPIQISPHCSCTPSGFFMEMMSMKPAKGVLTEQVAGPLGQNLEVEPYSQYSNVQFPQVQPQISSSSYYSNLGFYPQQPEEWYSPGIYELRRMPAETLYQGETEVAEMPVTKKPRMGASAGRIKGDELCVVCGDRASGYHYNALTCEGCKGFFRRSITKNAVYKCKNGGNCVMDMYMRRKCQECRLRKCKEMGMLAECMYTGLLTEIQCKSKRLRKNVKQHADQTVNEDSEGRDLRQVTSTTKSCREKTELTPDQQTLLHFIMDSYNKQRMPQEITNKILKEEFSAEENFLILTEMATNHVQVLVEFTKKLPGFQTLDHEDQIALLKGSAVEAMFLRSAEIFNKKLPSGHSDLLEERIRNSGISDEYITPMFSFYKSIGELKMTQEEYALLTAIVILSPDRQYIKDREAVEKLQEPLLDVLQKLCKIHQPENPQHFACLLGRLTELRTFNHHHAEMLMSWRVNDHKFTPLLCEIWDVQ
Chain of Peroxisome proliferator-activated receptor delta (Homo sapiens) (Q03181 whole entry, looked up): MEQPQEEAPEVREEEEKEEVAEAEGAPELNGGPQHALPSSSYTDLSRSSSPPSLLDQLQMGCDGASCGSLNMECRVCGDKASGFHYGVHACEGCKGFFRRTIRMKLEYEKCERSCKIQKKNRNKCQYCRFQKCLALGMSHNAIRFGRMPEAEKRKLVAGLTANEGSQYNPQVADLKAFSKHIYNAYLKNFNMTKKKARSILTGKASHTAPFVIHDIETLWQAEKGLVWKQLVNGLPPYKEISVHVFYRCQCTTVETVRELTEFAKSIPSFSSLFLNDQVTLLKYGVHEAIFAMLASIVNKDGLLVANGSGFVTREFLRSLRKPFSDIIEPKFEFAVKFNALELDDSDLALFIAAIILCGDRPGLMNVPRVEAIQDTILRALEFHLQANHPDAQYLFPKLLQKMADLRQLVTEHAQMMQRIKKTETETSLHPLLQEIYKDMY
Chain of Peroxisome proliferator-activated receptor gamma (Homo sapiens) (P37231 whole entry, looked up): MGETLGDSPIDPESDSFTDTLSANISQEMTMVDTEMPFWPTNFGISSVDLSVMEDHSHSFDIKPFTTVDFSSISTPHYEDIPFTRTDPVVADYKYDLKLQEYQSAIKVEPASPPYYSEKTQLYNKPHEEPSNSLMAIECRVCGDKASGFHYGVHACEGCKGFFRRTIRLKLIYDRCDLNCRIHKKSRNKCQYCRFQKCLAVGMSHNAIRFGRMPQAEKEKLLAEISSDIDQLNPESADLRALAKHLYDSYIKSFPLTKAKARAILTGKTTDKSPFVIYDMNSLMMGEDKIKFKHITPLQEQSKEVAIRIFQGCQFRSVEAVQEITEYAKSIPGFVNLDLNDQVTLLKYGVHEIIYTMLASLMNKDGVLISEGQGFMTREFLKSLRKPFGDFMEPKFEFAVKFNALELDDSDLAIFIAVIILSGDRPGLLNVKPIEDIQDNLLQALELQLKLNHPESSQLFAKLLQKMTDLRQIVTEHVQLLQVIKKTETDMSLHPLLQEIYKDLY
Chain of Vitamin D3 receptor (Homo sapiens) (P11473 whole entry, looked up): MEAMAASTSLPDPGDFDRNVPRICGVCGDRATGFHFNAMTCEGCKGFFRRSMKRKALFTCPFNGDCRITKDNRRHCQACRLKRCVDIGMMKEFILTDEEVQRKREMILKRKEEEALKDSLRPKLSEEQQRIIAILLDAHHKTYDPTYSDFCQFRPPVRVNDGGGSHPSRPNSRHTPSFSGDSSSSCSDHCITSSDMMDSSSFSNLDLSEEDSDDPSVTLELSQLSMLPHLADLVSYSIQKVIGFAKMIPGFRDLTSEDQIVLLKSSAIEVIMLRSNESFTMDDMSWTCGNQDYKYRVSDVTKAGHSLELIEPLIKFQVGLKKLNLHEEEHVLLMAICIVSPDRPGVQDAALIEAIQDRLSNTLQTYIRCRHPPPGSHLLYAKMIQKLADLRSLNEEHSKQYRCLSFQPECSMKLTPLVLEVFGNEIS
Chain of Aryl hydrocarbon receptor (Homo sapiens) (P35869 whole entry, looked up): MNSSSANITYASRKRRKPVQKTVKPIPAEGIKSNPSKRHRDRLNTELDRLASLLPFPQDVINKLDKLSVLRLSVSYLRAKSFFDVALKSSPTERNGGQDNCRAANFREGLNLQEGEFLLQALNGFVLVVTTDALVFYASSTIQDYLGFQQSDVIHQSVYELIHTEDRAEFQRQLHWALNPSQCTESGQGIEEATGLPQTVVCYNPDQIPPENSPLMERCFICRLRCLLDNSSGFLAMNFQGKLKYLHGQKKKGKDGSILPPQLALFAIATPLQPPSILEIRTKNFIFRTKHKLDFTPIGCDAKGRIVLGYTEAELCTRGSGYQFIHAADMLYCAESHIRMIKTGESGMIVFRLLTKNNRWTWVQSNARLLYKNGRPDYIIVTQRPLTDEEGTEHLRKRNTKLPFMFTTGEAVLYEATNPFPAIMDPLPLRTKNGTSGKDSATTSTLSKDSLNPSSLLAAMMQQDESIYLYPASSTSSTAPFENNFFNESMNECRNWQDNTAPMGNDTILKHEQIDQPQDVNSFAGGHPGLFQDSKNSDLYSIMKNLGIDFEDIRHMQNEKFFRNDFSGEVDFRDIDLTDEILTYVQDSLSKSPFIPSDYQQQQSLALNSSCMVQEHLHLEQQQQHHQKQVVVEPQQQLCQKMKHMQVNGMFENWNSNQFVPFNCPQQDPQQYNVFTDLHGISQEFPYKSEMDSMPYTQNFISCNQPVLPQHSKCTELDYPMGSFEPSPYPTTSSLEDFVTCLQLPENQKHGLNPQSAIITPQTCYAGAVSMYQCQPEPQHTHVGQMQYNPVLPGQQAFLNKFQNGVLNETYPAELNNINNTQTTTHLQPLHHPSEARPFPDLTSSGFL

CCCCNc1ccc(C(=O)OCCOCCOCCOCCOCCOCCOCCOCCOCCOC)cc1
inactive: Potency [1] | Potency [2] | Potency [3] | Potency [4] | Potency [5] | Potency [6] | Potency [7] | Potency [8] | Potency [9] | Potency [10] | Potency [11] | Potency [12] | Potency [13] | Potency [14] | outcome [15] | Potency [16]

CC1CCC(=O)C1=O (centres undefined)
inactive: Potency [1] | Potency [2] | Potency [3] | Potency [4] | Potency [5] | Potency [17] | Potency [7] | Potency [8] | Potency [18] | Potency [10] | Potency [11] | Potency [13] | Potency [14]

C/C(=C(\CCOP(=O)(O)O)SC(=O)c1ccccc1)N(C=O)Cc1cnc(C)nc1N
inactive: Potency [1] | Potency [2] | Potency [3] | ratio activity, negative = inhibition [4] 3.86% [at 5.95 µM] | activity change, negative = cytotoxicity [5] 4.9% [at 5.95 µM] | activation [17] 14.1% [at 8.36 µM] | activity change, negative = cytotoxicity [6] -16.4% [at 5.95 µM] | activation [7] 1.29% [at 5.95 µM] | activity change, negative = cytotoxicity [19] 2.72% [at 5.95 µM] | activation [8] -1.46% [at 5.95 µM] | viability change, negative = cytotoxic [9] 1.06% [at 6.26 µM] | ratio activity, negative = inhibition [18] 6.78% [at 6.26 µM] | viability change, negative = cytotoxic [11] 3.54% [at 5.95 µM] | activity change, negative = cytotoxicity [13] 0.132% [at 5.95 µM] | activation [14] -0.529% [at 6.01 µM] | activity change, negative = inhibition [15] 2.53% [at 6.95 µM] | activity change, negative = cytotoxicity [16] -3.71% [at 5.95 µM]

CCCCC(CC)COC(=O)COc1ccc(Cl)cc1Cl (centres undefined)
inactive: Potency [1] | Potency [2] | Potency [3] | Potency [4] | Potency [5] | Potency [17] | Potency [7] | Potency [9] | Potency [11] | Potency [13] | Potency [14] | outcome [15] | Potency [16]

O=[N+]([O-])c1cccc(S(=O)(=O)O)c1
inactive: Potency [1] | Potency [2] | Potency [3] | Potency [4] | Potency [5] | Potency [20] | Potency [6] | Potency [7] | Potency [19] | Potency [8] | Potency [18] | Potency [13] | Potency [14] | outcome [15] | Potency [16]

COc1ccc(C(=O)N2CCN(CC(=O)N3CCOCC3)CC2)cc1
inactive: Potency [1] | Potency [2] | Potency [3] | Potency [4] | Potency [5] | Potency [17] | Potency [7] | Potency [19] | Potency [9] | Potency [11] | Potency [13] | Potency [14] | outcome [15] | Potency [16]

C[N+](C)(C)CCOC(=O)CCC(=O)OCC[N+](C)(C)C
inactive: Potency [1] | Potency [2] | Potency [3] | Potency [4] | Potency [5] | Potency [17] | Potency [6] | Potency [7] | Potency [11] | Potency [13] | Potency [16]

CCCCOC(=O)CCCCCCCC(=O)OCCCC
inactive: Potency [1] | Potency [2] | Potency [3] | Potency [4] | Potency [5] | Potency [20] | Potency [6] | Potency [19] | Potency [8] | Potency [10] | Potency [11] | Potency [12] | Potency [13] | Potency [14] | Potency [16]
